Sampled rows, rich in hits. Any-hit rate of the full collection: about 19%.
Lassa entry inh: inhibitors of Lassa virus binding or cell entry. Lassa virus pseudotype entry inhibition, cell reporter. Potency, µM (top dose mostly 37.9 µM), usual class: inhibitors. actives 1.2% (n = 300,000). AID 540256; calls by dose curve; tested in HEK293 cells; further: nearly all actives have a fitted effect of over 50% in size
Shiga toxin inh: blocks Shiga toxin action in Vero cells | Vero cells, Shiga toxin protein synthesis inhibition reporter | inhibition, % at 38.7 µM | actives 9.2% (n = 290,000) | AID 2315; in the data active means inhibition mostly above about 28%, no sharp cut-off; inactive means mostly below about 43%
Pf growth 96h: P. falciparum growth inhibition at 96 hours; Potency, µM (top dose mostly 28.7 µM), hits mostly inhibitors; actives 6.9% (n = 320,000); P. falciparum luciferase reporter growth, 96 h
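P. falciparum expressing integrated firefly luciferase, in erythrocytes at 2% hematocrit, 0.05% parasitemia, incubated with compounds 96 h at 37 C, 5% CO2. Growth inhibition read as loss of luminescence; two-generation exposure targets delayed-death apicoplast inhibitors.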
Pf growth 48h: P. falciparum growth inhibition at 48 hours (one generation); P. falciparum luciferase growth in erythrocytes, 48 h; Potency, µM (top dose mostly 28.7 µM), actives largely listed as inhibitors; actives 5.9% (n = 310,000); AID 504832
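Firefly luciferase activity from engineered P. falciparum reports growth; inhibitors lower the luminescent signal. Cultures contained 2% hematocrit erythrocytes at 0.1% final parasitemia.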
Cycloheximide cs: counter-screen hit for Shiga toxin inhibitors, cycloheximide; cell reporter, cycloheximide protein synthesis inhibition counterscreen; max response, %; actives 12% (n = 300,000); AID 2314; in the data active means max response mostly above about 13%, no sharp cut-off; inactive means mostly below about 14%; further: read at 38.3 µM for the half of the compounds with a filed dose
Marburg entry inh: Marburg virus entry inhibition. actives 1.8% (n = 300,000). Marburg virus pseudotyped entry inhibition, cell reporter. Potency, µM (titrated, usually from 37.8 µM), most hits filed as inhibitors; calls by dose curve; tested in HEK293 cells
Numbers stand for hits; n = inactive; u = inconclusive; x = no result shown; ! = a repeat was not active; [ ] = dose if it differs, or a comment. Unless noted, the call rests on the fitted dose curve; in most records, active means well fitted inhibition curve with a large enough effect; inconclusive means small, poorly fitted or top-dose-only effect, or another doubt; inactive means no such curve, though single readings can be large or run the other way.

SMILES	Lassa entry inh	Shiga toxin inh	Pf growth 96h	Pf growth 48h	Cycloheximide cs	Marburg entry inh
CN(C)CCCN(C(=O)c1cc(-c2cccs2)nc2ccccc12)c1nc2ccc(F)cc2s1	6.31µM	n	2.08µM	3.29µM	n	u
CCOC(=O)C1(CC2CC2)CCN(C(=O)c2cc(C)nc3ccc(CC)cc23)CC1	n	n	2.1µM	u	n	u
Cc1nnc(SCC(=O)NC(=O)Nc2ccc3c(c2)OCCO3)s1	n	45	n	n	30	n
CCOC(=O)c1cc2c(C)n(-c3ccc(C)cc3)c(C)c2ccc1=O	u	119.8	n	u	35.2	25.9µM
Cc1ccc(C)c(S(=O)(=O)NCC(=O)N2CCCC2)c1	n	n	u	n	n	n
N#Cc1c(Nc2ccccc2)[n+]([O-])c2ccc(Cl)cc2[n+]1[O-]	3.2µM	x	x	x	x	u
Cc1ccc2cc(C)c(NCCO)nc2c1	n	n	n	n	n	u
Cc1ccc(Cl)c(OCC(=O)Nc2cc(S(=O)(=O)N3CCOCC3)ccc2N2CCCC2)c1	n	n	8.3µM	12µM	n	u
COc1ccccc1-c1nn(-c2ccccc2)cc1C(=O)N1CCN(C(=O)c2ccco2)CC1	u	x	n	u	x	n
COc1cccc(CNCCN2CCOCC2)c1OC	n	n	n	n	n	n
O=C(NC1CCCCC1)N1CCC(c2nc3ccccc3[nH]2)CC1	n	n	n	n	n	n
O=C(Nc1ccc2c(c1)OCCO2)c1ccccc1	u	69	n	n	42	u
Cc1ccc(SCC(=O)N(C)C2CCS(=O)(=O)C2)c(C)c1 (centres undefined)	n	x	x	x	x	u
O=C(COc1ccc(S(=O)(=O)N2CCOCC2)cc1)Nc1ccc(Cl)c(C(F)(F)F)c1	u	n	n	9.28µM	n	u
COc1ccc(NC(=O)CCNS(=O)(=O)c2ccccc2F)cc1S(N)(=O)=O	n	n	n	n	n	n
CN(/N=C/c1ccc2c(c1)OCO2)c1ccccc1	u	127	u	n	95	u
CCC(=O)Nc1ccc(C(=O)n2ccc(C)n2)cc1	n	n	x	n	n	n
COc1cccc(Nc2nnc(SCC3CCCCO3)s2)c1 (centres undefined)	u	53	u	n	53	u
CCOC(=O)Cc1nnc(-c2ccccc2)o1	x	n	u	n	22	x
O=C(c1cccc(NS(=O)(=O)c2ccc(F)cc2)c1)N1CCN(c2ccccc2)CC1	u	x	n	u	x	u
CC(=O)c1ccc(-c2cccc(-c3nc4ccccn4c3NC3CCCCC3)c2)cc1	x	x	u	12µM	x	x
COc1cccc(NC(=O)CSc2nc3ccccc3nc2N2CCOCC2)c1	7.08µM	n	u	n	23.9!	u
NC(=O)NC(=O)COC(=O)CN1C(=O)C2CCCCC2C1=O (centres undefined)	n	n	n	n	n	u
Cc1sc2c(c1C)CN(C1CC(C)(C)NC(C)(C)C1)CN2C(=O)c1ccco1	x	44.0	n	u	22.8	n
CN(C(=O)c1cnccn1)c1nnc(-c2cnccn2)s1	n	n	u	n	n	n
SMILES	Lassa entry inh	Shiga toxin inh	Pf growth 96h	Pf growth 48h	Cycloheximide cs	Marburg entry inh
CC1CCc2nc(NC(=O)c3ccc(N4C(=O)CCC4=O)cc3)sc2C1 (centres undefined)	n	35	n	u	13	n
O=C(NC(N1CCCCCC1)C(Cl)(Cl)Cl)c1ccccc1Cl (centres undefined)	n	n	n	n	n	u
O=c1[nH]c2ccc(Cl)cc2c(-c2ccccc2)c1N1CCN(c2ccccn2)CC1	u	n	u	n	n	2.3µM
Cc1c(OCC(=O)NCCN2CCOCC2)ccc2c1oc(=O)c1ccccc12	x	n	u	u	n	x
Cn1c2ccccc2c2ccc3c(c21)C(=O)C=CC3=O	n	x	x	x	x	n
COc1cccc(C(=O)NCCSc2ccc(C)cc2)c1	n	n	u	n	21	u
CC(=O)c1c(C)[nH]c(C(=O)Nc2ccc(C)cn2)c1C	2.06µM	n	n	x	n	2µM
CCN1CCN(CCCNC(=O)C2CCCN(c3nc4c(C)cc(C)cc4s3)C2)CC1 (centres undefined)	x	42	u	u	13	x
CCOC(=O)c1c(C)oc2c1c(C(c1cccnc1)N1CCN(C)CC1)c(O)c1ccccc12 (centres undefined)	x	155.8	n	n	52.7	n
COc1ccc(NC(=O)CSc2nnnn2C)cc1	n	n	u	n	n	n
Cc1c(Cl)ccc(S(=O)(=O)NCCN2CCOCC2)c1Cl	x	n	n	0.131µM	n	x
CC(/C=N/Nc1nc(C)cc(=O)[nH]1)=C\c1ccccc1	x	60	n	n	42	x
COc1ccc(C(CNC(=O)c2ccc(S(=O)(=O)Nc3ccc(F)cc3)cc2)N(C)C)cc1 (centres undefined)	n	n	u	u	n	u
O=C1c2ccccc2C(=O)N1CCCCSc1nnnn1-c1ccccc1	u	n	u	n	n	n
Cc1ccc(O)c(-c2cc(C(F)(F)C(F)F)[nH]n2)c1	n	n	9.28µM	9.28µM	18.6	n
Cc1cc(NC(=O)CCC(=O)N(c2ccccc2)C(C(=O)NC2CCCCC2)c2cccs2)no1 (centres undefined)	n	n	8.28µM	u	n	u
O=C(Nc1ccc2[nH]c(=O)c(=O)[nH]c2c1)c1cccc(F)c1	n	x	x	x	x	n
CN(C)c1ccc(C(=O)NN2C(=O)c3ccccc3C2=O)cc1	n	n	n	n	15.2	u
COc1ccc2nc(/N=C\N(C)C)sc2c1	n	n	n	n	n	n
Cc1ccc(S(=O)(=O)N(C)C)cc1NC(=O)COC(=O)CCCOc1ccccc1	x	n	n	n	n	x
COc1cccc(OCc2ccc(Cl)cc2)c1C#N	x	80.5	n	n	44.3	x
O=C(c1cn(Cc2ccccc2)nc1-c1ccccc1)N1CCN(c2ccccn2)CC1	x	x	u	15µM	x	x
CCOc1ccc(-c2nnc(-c3ccccc3)o2)cc1	u	77	2.1µM	n	29	u
CC(C)C(c1nnnn1C1CCCCC1)N1CCc2ccccc2C1 (centres undefined)	n	n	n[5.75 µM]	15µM	n	n
COc1ccc(CNC(=O)COC(=O)CCC(=O)c2cccs2)cc1	n	n	n	n	n	n
O=C(CCCn1c(SCc2cc(=O)n3cc(Cl)ccc3n2)nc2ccccc2c1=O)NCC1CCCO1 (centres undefined)	x	n	10.4µM	6.57µM	n	x
Cc1ccn(C(=O)c2ccc(NC(=O)CC(C)C)cc2)n1	n	n	n	n	15.0	n
CCC(=O)Nc1cccc(-c2ccc(N3CCCCC3)nn2)c1	x	n	n	n	n	x
C/C(CC(=O)Nc1ccc(Cl)cc1Cl)=N\NC(=O)c1ccncc1	x	n	n	n	n	x

Screens as filed in PubChem BioAssay.
